High-throughput results (PubChem BioAssay)
Shown are actives, neighbours in structure and some others; about 7% of the full set was active somewhere.
rCAG binder: r(CAG) repeat RNA binding; TO-PRO-1 dye displacement fluorescence; inhibition, % at 3 µM; 370,000 tested, 1.3% active; AID 651821;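 active = inhibition above the plate cutoff, the mean of all test compounds on that plate plus 3 SD, cut at about 35% in these data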;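 note: 0% = DMSO alone and 100% = 100 µM mitoxantrone as full dye displacement; higher means more dye released from RNA so lower well fluorescence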
ADAM10 inh: inhibitors of human ADAM10 | inhibition, % at 7 µM | recombinant ADAM10, EDANS/DABCYL FRET peptide cleavage, 3 h | O14672 | 370,000 tested, 0.62% active | AID 720582;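 active = inhibition above a per-campaign cutoff equal to the mean of compounds falling between control-based bounds plus 3 SD, cut at about 20% in these data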;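 note: 0% = DMSO wells while the 100% control is not disclosed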
NR3A LBD binder: NR3A (human) ligand-binding domain modulation. NR3A LBD differential scanning fluorimetry, Tm shift; 0% = protein alone, 100% = glycine-bound protein. Tm shift relative to glycine control, % at 25 µM. 340,000 tested, 2.5% active;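 active = melting temperature shift of at least 10% of the positive control shift, at one fixed dose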
AHR activator: activators of human aryl hydrocarbon receptor. 320,000 tested, 2.5% active. activation, % at 5 µM. AHR-responsive luciferase reporter cells, luminescence. P35869; in the data active = activation above about 47%;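 note: 0% = vehicle wells and 100% = reference agonist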
ADAM17 inh: inhibitors of human ADAM17 | P78536 | recombinant ADAM17, EDANS/DABCYL FRET peptide cleavage | inhibition, % at 6.95 µM | 370,000 tested, 0.83% active | AID 720648;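 active = inhibition above the mean of compounds lying between control limits plus 3 SD, set per campaign, cut at about 8.5% in these data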;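 note: 0% = DMSO-only wells as the low control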
proKLK7 act: activates the human kallikrein-7 zymogen; purified proKLK7, EDANS-DABCYL substrate fluorescence; 100% is mature enzyme control, 0% vehicle; 370,000 tested, 0.9% active; AID 652039; activation, % at 7 µM;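 active = activation above the mean of all tested compounds plus 3 SD, computed per campaign excluding outliers beyond control limits, cut at about 13% in these data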
Target sequence (P49862 whole entry, looked up): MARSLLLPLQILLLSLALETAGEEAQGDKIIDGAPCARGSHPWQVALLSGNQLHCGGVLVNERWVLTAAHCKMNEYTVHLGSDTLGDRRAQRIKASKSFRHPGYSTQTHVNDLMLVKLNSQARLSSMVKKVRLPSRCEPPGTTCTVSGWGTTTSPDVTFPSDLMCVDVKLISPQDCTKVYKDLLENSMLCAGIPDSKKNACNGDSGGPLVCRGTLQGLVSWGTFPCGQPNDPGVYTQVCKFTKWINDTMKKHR
ADAM10 confirm: human ADAM10 inhibition, confirmation; shares compounds with ADAM10 inh; ADAM10 QFRET peptide cleavage, EDANS fluorescence; inhibition, % at 6.95 µM; 2,100 tested, 1% active;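 active = inhibition above about 20% chosen separately for each screening run, limit read from the data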;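 note: 0% = DMSO wells and 100% = marimastat wells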
ADAM17 ctr: counter-screen for ADAM10 exosite inhibitors: inhibitors of human ADAM17 | ADAM17 QFRET peptide cleavage, EDANS fluorescence | shares compounds with ADAM10 inh | 2,100 tested, 0.5% active | inhibition, % at 6.95 µM | AID 743214;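 active = mean triplicate inhibition above the solvent-only control wells' mean plus 3 SD, cut at about 12% in these data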;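 note: 0% = DMSO wells and 100% = marimastat wells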
ADAM10 ctr: inhibits human ADAM10 in ADAM17 exosite counter-screen | shares compounds with ADAM17 inh | recombinant ADAM10, EDANS/DABCYL FRET peptide cleavage, 3 h | inhibition, % at 6.95 µM | 2,900 tested, 47% active;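 active = mean inhibition over the triplicate runs exceeds the activity threshold set in the earlier primary screen, cut at about 20% in these data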;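 note: 0% = DMSO wells and 100% = marimastat wells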
ADAM17 confirm: confirmation of inhibitors of human ADAM17; shares compounds with ADAM17 inh; recombinant ADAM17, EDANS/DABCYL QFRET peptide cleavage; inhibition, % at 6.95 µM; 2,900 tested, 65% active;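 active = mean inhibition across replicates above the hit cutoff set in the primary screen, cut at about 8.5% in these data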;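 note: 0% = DMSO wells and 100% = marimastat wells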
The depositor's hits bear a star; x = no result given.

SMILES	rCAG binder	ADAM10 inh	NR3A LBD binder	AHR activator	ADAM17 inh	proKLK7 act	ADAM10 confirm	ADAM17 ctr	ADAM10 ctr	ADAM17 confirm
COc1ccc(CCN2C(=O)c3[nH]nc(-c4ccccc4O)c3C2c2cccc(Cl)c2)cc1 (centres undefined)	20.1	36.0*	15.2*	9.3	14.0*	-0.1	10.9	5.3	41.3*	16.8*
Clc1ccc(-n2c(Cc3cccs3)nnc2SC/C=C/c2ccccc2)cc1	2.9	-1.1	x	x	1.3	0.0	x	x	x	x
O=[N+]([O-])c1cccnc1N1CCC(c2cc(-c3ccc(Cl)cc3)n[nH]2)CC1	2.6	30.0*	7.1	-1.8	13.1*	0.3	13.4	3.2	40.5*	18.7*
CCN(C(=O)CCc1cn(CC)c2ccccc12)c1ccc(Oc2cccnc2)cc1	2.3	4.2	x	x	7.3	1.0	x	x	x	x
COc1ccc(CN(CCC(c2ccc(F)cc2)C2CCOC(C)(C)C2)C(=O)c2ccco2)cc1 (centres undefined)	1.4	21.5*	-1.8	-3.5	13.9*	0.8	4.6	1.6	24.7*	14.9*
O=C(c1ccc(Cl)c(Cl)c1)N1CCC(=O)N(C(COCc2ccc(Cl)cc2)Cc2ccccc2)CC1 (centres undefined)	15.8	20.5*	-17.7	7.2	9.5*	-0.5	10.3	3.4	33.9*	15.7*
COc1ccc(CNCC#CC2=CCCCC2)c(OC)c1	1.6	2.7	x	x	1.5	0.8	x	x	x	x
Cc1ccc(OCC(=O)N/N=C/c2cn(Cc3ccccc3)c3ccccc23)cc1	12.3	22.8*	-0.7	15.3	5.8	-0.4	1.0	1.6	x	x
CCN(CC(=O)Nc1c(F)cccc1F)C(=O)CCc1nc2sc3c(c2c(=O)[nH]1)CCCC3	24.6	-16.9	-2.0	12.9	-8.1	0.8	x	x	x	x
O=C(C(=O)N1CCN(c2ccccc2Cl)CC1)c1c[nH]c2ccccc12	4.4	25.9*	-2.0	5.5	13.7*	0.8	6.2	0.8	20.6*	11.8*
Cc1ccc(C(=O)N2CCN(C3c4cccc5cccc(c45)C3NS(=O)(=O)c3ccccc3)CC2)cc1 (centres undefined)	9.7	24.3*	0.2	4.2	11.2*	-0.4	7.1	2.5	18.6	11.9*
CCOC(=O)c1c(C)nc2c(C)cccn12	-2.0	-16.5	0.8	-0.2	-6.5	-0.2	x	x	x	x
COc1cc2c(cc1NC(=S)NC(=O)/C=C/c1ccc(OC)c(OC)c1)oc1ccccc12	7.0	-32.6	0.4	x	-16.4	-1.3	x	x	x	x
CC(C)CC(NS(=O)(=O)OCC(Cl)(Cl)Cl)c1ccccc1 (centres undefined)	1.1	20.4*	-9.0	2.5	4.1	-0.5	6.0	1.8	x	x
COc1ccc(C(c2nnnn2Cc2ccccc2)N2CCN(C/C=C/c3ccccc3)CC2)cc1 (centres undefined)	3.2	23.8*	x	x	12.4*	0.2	1.4	0.7	17.4	11.4*
OC(c1ccccc1)(c1nc(-c2cccc(F)c2)cs1)C(F)(F)F (centres undefined)	-0.3	33.0*	x	x	11.6*	-0.3	8.1	2.0	39.4*	17.9*
CCCCCCNC(=O)CC(c1ccccc1)c1cc(Br)ccc1O (centres undefined)	3.6	34.7*	12.1*	2.2	23.5*	0.0	7.4	2.7	41.0*	22.4*
Cc1ccc(-c2nc3c4ccccc4ccn3c2CN2CCCCC2)cc1	-3.0	-13.0	-0.7	30.8	-7.0	-0.1	x	x	x	x
O=C(NC1CC1)c1sc2ccccc2c1Cl	-0.2	0.7	3.4	-3.5	1.3	-0.3	x	x	x	x
CCOC(=O)[C@@]12CCCC=C1N(CCc1ccc(Cl)cc1)C(=O)[C@H]2CC(=O)N1CCOCC1	4.6	1.1	x	x	-2.1	0.3	x	x	x	x
CC(C)[C@H](NC(=O)c1ccccc1)C(=O)N1CCC[C@H]1C(=O)NCCc1ccccc1Cl	1.4	-2.0	x	x	0.8	-0.2	x	x	x	x
Cc1ccc(C2CN(C)C3(C(=O)Nc4ccccc43)C23COc2ccccc2C3=O)cc1 (centres undefined)	5.0	27.0*	-2.8	6.4	9.6*	0.4	7.5	2.8	34.9*	19.1*
Oc1ccc(Cl)c(CN2CCN(c3ncc(Cc4ccccc4)cn3)CC2)c1	6.2	24.8*	x	x	14.4*	1.1	5.5	2.8	x	x
C[C@H]1CN([C@@H](C)CO)C(=O)Cc2cc(NC(=O)CCC(F)(F)F)ccc2O[C@H]1CN(C)Cc1ccc(C(F)(F)F)cc1	-5.4	25.1*	-2.8	10.6	10.8*	-0.5	2.0	1.9	26.6*	16.5*
O=C(CCSc1ccccc1Cl)Nc1cccc([N+](=O)[O-])c1	14.1	29.2*	9.1	-3.9	12.1*	-0.2	1.6	0.2	23.9*	11.7*
SMILES	rCAG binder	ADAM10 inh	NR3A LBD binder	AHR activator	ADAM17 inh	proKLK7 act	ADAM10 confirm	ADAM17 ctr	ADAM10 ctr	ADAM17 confirm
Cc1ccc(S(=O)(=O)N/N=C\c2ccc(Cl)c([N+](=O)[O-])c2)cc1	13.4	1.6	2.2	-4.2	1.5	-0.4	x	x	x	x
COC(=O)C1CCN(C(=O)COC(=O)c2oc3ccc(OC)cc3c2C)CC1	-1.8	-367.1	-0.3	-0.8	-102.4	4.3	x	x	x	x
Cc1cc(Nc2ccc(Cl)cc2)n(-c2cccc(Cl)c2)n1	-2.2	23.9*	-6.0	10.6	9.8*	-0.3	7.5	2.1	16.5	11.3*
O=C(CCc1ccccc1-c1ccccc1CCNC(=O)c1ccccc1)NCc1ccccc1	0.6	1.8	x	x	-1.9	-0.5	x	x	x	x
COc1ccc(NC(=O)c2cccc(Oc3ccc([N+](=O)[O-])cc3Cl)c2)cc1	8.1	21.7*	-28.2	4.6	10.4*	0.0	8.0	3.0	30.4*	17.8*
O=C(NC(=O)c1ccccc1)OCCN1C(=O)c2ccccc2C1=O	-0.8	-1.8	3.3	0.6	-4.5	0.0	x	x	x	x
CCOc1cc(S(=O)(=O)Nc2cc(C)cc(C)c2)ccc1Cl	13.4	36.4*	11.0*	0.4	19.8*	0.3	2.9	0.8	26.7*	14.7*
CN1CCc2c(C#N)c(N3CCOCC3)nc(NCC3CCCO3)c2C1 (centres undefined)	-7.8	-120.7	-0.2	-3.4	-43.9	5.0	x	x	x	x
Cc1ccc(S(=O)(=O)c2cccc(S(=O)(=O)N3CCCC3)c2)cc1S(=O)(=O)N1CCCC1	4.9	29.4*	4.3	1.7	17.1*	0.8	-0.6	0.1	17.1	8.0
O=c1oc2ccccc2cc1-c1ccccc1	3.3	-283.6	0.2	-4.1	-94.2	0.4	x	x	x	x
C#CCOCCOCCOCCNc1nc(N2CCN(C(=O)[C@H]([C@@H](C)CC)n3cc(CCCCN)nn3)CC2)nc(N2CCN(C(=O)[C@H](Cc3ccc(O)cc3)n3cc(CCO)nn3)CC2)n1	x	-0.4	x	x	-2.0	x	x	x	x	x
